# IL1B secr inh – qHTS for Inhibitors of Inflammasome Signaling: IL-1-beta AlphaLISA Primary Screen; THP-1 LPS/ATP IL-1B secretion, AlphaLISA, 16 h; active compounds read low; activity change, % at 57.5 µM; hit rate 4.7% among 360,000; AID 743279, 2014; in the data active = activity change below about -50%; inconclusive = mostly about -30% to -49%; note: % is set by controls: 0 for no effect and ±100 for the full control effect
#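 THP-1 cells pretreated 1 hr with compounds (up to 57.5 uM final), then stimulated with LPS (250 ng/mL final) plus ATP (1.25 mM final); secreted IL-1B measured by AlphaLISA after 16 hr, decreased signal indicating inhibition.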
# TDP1 inh – qHTS Assay for Inhibitors of Tyrosyl-DNA Phosphodiesterase (TDP1); recombinant TDP1, AlphaScreen DNA substrate cleavage; Potency, µM (titrated, usually from 130 µM), without a hit: at the highest dose activity change, negative = inhibition, usual class: inhibitors; hit rate 0.28% among 350,000; note: potency is the fitted concentration of half-maximal effect; % is set by controls: 0 for no effect and ±100 for the full control effect; nearly all actives have a fitted effect of over 40% in size
# Target sequence (Q9NUW8 whole entry, looked up): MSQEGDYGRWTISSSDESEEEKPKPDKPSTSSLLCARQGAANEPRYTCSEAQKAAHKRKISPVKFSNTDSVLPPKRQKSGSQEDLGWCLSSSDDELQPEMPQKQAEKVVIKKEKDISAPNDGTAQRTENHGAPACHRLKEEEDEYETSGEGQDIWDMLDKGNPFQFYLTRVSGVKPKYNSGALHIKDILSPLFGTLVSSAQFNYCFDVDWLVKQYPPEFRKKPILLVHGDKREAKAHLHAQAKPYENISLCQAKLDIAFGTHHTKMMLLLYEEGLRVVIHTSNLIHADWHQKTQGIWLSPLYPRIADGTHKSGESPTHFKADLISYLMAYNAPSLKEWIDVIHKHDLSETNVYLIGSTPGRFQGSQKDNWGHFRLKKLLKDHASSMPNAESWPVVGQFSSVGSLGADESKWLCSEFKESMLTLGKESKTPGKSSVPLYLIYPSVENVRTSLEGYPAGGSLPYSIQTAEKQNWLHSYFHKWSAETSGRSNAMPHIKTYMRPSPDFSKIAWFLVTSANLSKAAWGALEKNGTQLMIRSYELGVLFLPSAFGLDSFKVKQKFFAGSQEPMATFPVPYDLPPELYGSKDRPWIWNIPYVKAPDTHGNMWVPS
#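 Recombinant E. coli-expressed Tdp1 (1 nM) preincubated with compound 15 min at RT, then 5'-biotin/3'-phosphotyrosine-FITC DNA substrate (15 nM) added for 5 min. AlphaScreen beads (10 ug/ml) added, 10 min RT; tyrosine-FITC cleavage read as signal loss.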
# HepG2 tox – qHTS for Inhibitors of TGF-b: Cytotox Counterscreen. HepG2 CAGA-GFP viability, ATP luminescence, 18 h. Potency, µM (highest dose often 46.1 µM), inactives show at the top dose activity change, negative = cytotoxicity, most hits filed as cytotoxic. hit rate 0.76% among 410,000. AID 588856, 2011; note: potency is the fitted concentration of half-maximal effect
#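 CellTiter-Glo luminescence gave cytotoxicity after 18 hours at 37 degrees C. The cells were HepG2 CAGA-GFP in 1% FBS DMEM, stimulated with 500 pg/mL TGF-beta after compound addition. %Activity was normalised to no-cell wells (complete cell-killing) and DMSO (no toxicity), and curves were fitted and classified.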
# TDP1 cell CPT – qHTS for Inhibitors of human tyrosyl-DNA phosphodiesterase 1 (TDP1): qHTS in cells in presence of CPT. chicken DT40 Tdp1-/-;hTDP1 cells + 20 nM CPT, ATP luminescence, 48 h. hit rate 12% among 420,000. AID 686979, 2013. Potency, µM (top dose mostly 46.2 µM), for inactives: top-dose activity change, negative = growth inhibition, actives largely listed as inhibitors; note: potency is the fitted concentration of half-maximal effect; % is set by controls: 0 for no effect and ±100 for the full control effect; nearly all actives have a fitted effect of over 55% in size
#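 Chicken DT40 Tdp1-/- cells stably complemented with human TDP1 were seeded at 400 cells/well in medium containing 20 nM camptothecin, exposed to pin-transferred compounds, and grown at 37 °C for at least 48 hr. Viability was read as ATP luminescence.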
# TGFb SMAD3 inh – qHTS for Inhibitors of TGF-b; hit rate 1.2% among 410,000; Potency, µM (top dose mostly 46.1 µM), for inactives: top-dose activity, negative = inhibition, actives largely listed as inhibitors; HepG2 CAGA-GFP TGF-b/SMAD3 reporter, GFP fluorescence, 18 h; TGF-beta stimulated, 500 pg/mL final; note: potency is the fitted concentration of half-maximal effect; % is set by controls: 0 for no effect and ±100 for the full control effect; nearly all actives have a fitted effect of over 65% in size
#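 Read-out: total well GFP (ex488/em500-530) summed from mean per-cell fluorescence. Cells: HEPG2 CAGA-GFP, 1% FBS DMEM, 18 h at 37 degrees C with 500 pg/mL final TGF-beta. Unstimulated wells served as the full-inhibition control; stimulated DMSO wells = 0%.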
# TDP1 cell noCPT – qHTS for Inhibitors of human tyrosyl-DNA phosphodiesterase 1 (TDP1): qHTS in cells in absence of CPT; DT40 Tdp1-/- hTDP1 cells, no CPT, ATP luminescence, 48 h; Potency, µM (top dose mostly 46.2 µM), for inactives: at the top dose activity change, negative = growth inhibition, most hits filed as inhibitors; hit rate 15% among 420,000; note: potency is the fitted concentration of half-maximal effect; % is set by controls: 0 for no effect and ±100 for the full control effect; nearly all actives have a fitted effect of over 55% in size
#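 Stably hTDP1-transfected Tdp1-null chicken DT40 cells were treated with library compounds minus camptothecin and grown for at least 48 hr at 37 °C, after which cellular ATP was quantified by luminescence.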
# * = called active by the depositor; ? = inconclusive; . = no result given; [ ] = remark or other dose. Sampled rows, rich in hits. Any-hit rate of the full collection: about 19%. Unless noted, calls come from the whole dose curve; as a rule, active = well fitted curve in the direction sought with a large enough effect; inconclusive = small, poorly fitted or top-dose-only effect, or another doubt; inactive = no such curve, though single readings can be large; an effect the other way counts as inactive or inconclusive.
SMILES,IL1B secr inh,TDP1 inh,HepG2 tox,TDP1 cell CPT,TGFb SMAD3 inh,TDP1 cell noCPT
CC(=O)Oc1cc2c(c3ccccc13)CCC2=O,-12.0,.,-3.3%,30.2%,-6.5%,?
COC(=O)c1cc2c(ccn2-c2ccc(F)cc2)n1CC(=O)C(C)(C)C,-10.8,2.4%,-13.3%,?,-3.4%,?
COc1c(F)c(F)c(C(=O)Nc2ccc(N3CCN(C(C)=O)CC3)c(Cl)c2)c(F)c1F,-4.3,3.6%,-21.7%,?,-0.9%,?
COc1ccc(-n2nc(C(=O)N3CCN(c4cccc(C(F)(F)F)c4)CC3)c3c4ccccc4n(C)c3c2=O)cc1Cl,.,-4.7%,6.9%,-7.5%,9.2%,-12.2%
CCOC(=O)c1[nH]c(C)c(C(=O)Nc2ccc(C)cc2C)c1C,-8.4,6.5%,-5.1%,2.31µM*,-4.2%,1.3µM*
CCOC(=O)N1CCN(S(=O)(=O)c2ccc(C(=O)Nc3nc4ccc(F)cc4s3)cc2)CC1,-18.9,0.0%,-33.5%,8.2µM*,?,6.51µM*
Cc1cc(SCC(=O)OCC(=O)N(C)c2ccccc2)nc2ccccc12,7.2,.,4.8%,-14.2%,-24.8%,-16.6%
COC(=O)C1=CN(c2ccc(N3CCOCC3)cc2)C(N)=C(C#N)C1c1cccc(OC)c1OC (stereo not drawn),-21.1,.,.,-14.3%,.,?
CC(OC(=O)Cn1[nH]c(=O)c2ccccc2c1=O)C(=O)Nc1ccccc1[N+](=O)[O-] (stereo not drawn),-0.8,.,-6.9%,-11.0%,?,-2.0%
O=C(NCCCN1CCc2ccccc2C1)Nc1ccc(Cl)cc1,-55.3*,-4.0%,-56.8%,16.4µM*,-15.5%,-27.3%
O=C(N/N=C/c1cc2c(cc1Cl)OCO2)c1ccc2c(c1)OCCO2,-58.4*,3.6%,-2.0%,-5.1%,-2.0%,?
Cc1ccccc1C(=O)O[C@H]1[C@H](Cc2ccccc2)NS(=O)(=O)[C@H]2CC3C=C[C@]12O3,2.4,1.2%,-17.3%,?,-27.5%,20µM*
Cc1ccc(CNC(=O)c2cn(C)c3ccc(S(=O)(=O)N(C)C4CCCCC4)cc3c2=O)cc1,.,-4.7%,6.4%,?,2.7%,?
CC(=O)c1ccc(NC(=O)COC(=O)c2ccc(F)cc2F)cc1,-3.3,4.3%,2.2%,-3.1%,-9.9%,-9.9%
O=C(NCc1nc2ccccc2[nH]1)c1ccc([N+](=O)[O-])cc1,3.5,5.3%,6.5%,9.8%,-0.3%,5.9%
COc1ccc(NC(=O)c2sc3nc[nH]c(=O)c3c2C)cc1Cl,.,7.7%,-17.3%,-5.4%,-3.4%,-19.1%
CCCC(=O)Nc1cccc(-c2cn3c(C)csc3n2)c1,.,0.0%,2.2%,-25.5%,-3.2%,?
O=[N+]([O-])c1ccc(N/N=C/c2c[nH]c3ccccc23)c(S(=O)(=O)Nc2ccc(Cl)cc2)c1,-7.4,6.8%,-21.7%,?,-12.3%,23.1µM*
Cc1cc2c(s1)c1cnn(CC(=O)N3CCOCC3)c(=O)c1n2C,.,3.5%,-6.8%,-4.5%,-6.6%,-20.8%
Cc1ccc(CNC(=O)C2CCN(c3ncnc4c3nc3n4CCCCC3)CC2)cc1,.,-8.7%,-4.9%,12.2%,-14.1%,4.1%
Clc1ccc(-c2csc(NNC3=NCCCCC3)n2)cc1,-77.2*,11.1%,-15.7%,?,-29.6%,16.4µM*
Clc1ccc(-c2cc(C3CCNCC3)[nH]n2)cc1,?,0.5%,-17.7%,23.1µM*,4.2%,25.9µM*
O=C(/C=C/c1cccc(Cl)c1)c1ccc([N+](=O)[O-])o1,-102.0*,.,12.6µM*,0.581µM*,3.55µM*,0.581µM*
O[C@H]1C[C@H](c2ccc(Cl)cc2)N(CC2CCCCC2)C[C@@H]1n1cc(C2CC2)nn1,?,.,15.8µM*,5.8µM*,?,6.51µM*
CCn1c(SCc2cccc(OC)c2)nc2ccccc2c1=O,24.9,.,-16.1%,10.3µM*,-43.2%,20.6µM*
SMILES,IL1B secr inh,TDP1 inh,HepG2 tox,TDP1 cell CPT,TGFb SMAD3 inh,TDP1 cell noCPT
COc1cc2c(cc1NC(=O)C(C)Oc1ccccc1)oc1ccccc12 (stereo not drawn),.,-8.5%,-20.9%,14.6µM*,0.8%,?
Cc1cc2c(cc1NS(=O)(=O)c1ccc(Br)cc1)n(C)c(=O)c(=O)n2C,.,7.1%,-9.2%,?,8.5%,?
CC(C)[C@H](NC(=O)c1ccccc1F)C(=O)OCC(=O)Nc1sccc1C(N)=O,28.6,-9.7%,-30.3%,?,?,11.6µM*
COC(=O)C1=C(C(=O)OC)[C@@H]2N(C)c3ccccc3[C@@]23C[C@@H](C(=O)OC)N(S(=O)(=O)c2ccc(OC)cc2)C3=N1,.,18.5%[12.3 µM],.,.,.,.
COc1ccc(NC(=O)Cn2nc3c(cc2=O)CCCC3)cc1Cl,.,2.2%,-15.2%,-15.1%,-20.0%,-18.5%
C/C(Cn1nnc([N+](=O)[O-])n1)=N\NC(=O)c1ccncc1,45.9,-1.2%,-11.1%,16.4µM*,-23.1%,20.6µM*
Cc1ccc2nc(-c3cccc(Br)c3)c(Cc3cccc(Cl)c3)n2c1,-1.9,.,-24.3%,?,?,18.4µM*
CC(=O)N1c2ccccc2C(=O)C1N1CCN(c2cccc(Cl)c2)CC1 (stereo not drawn),.,5.3%,11.6%,-0.7%,2.6%,-26.7%
CCc1cc(=O)oc2cc(OCC(=O)N3CCc4ccccc43)ccc12,.,2.1%,.,.,.,.
CCOc1ccc(-c2nc(N)ncc2Oc2cccc(OC)c2)c(O)c1,?,8.8%,-44.9%,?,-7.4%,18.4µM*
O=C(/C=C/c1ccccc1)Nn1cnc2ccccc2c1=O,-2.6,-1.4%,-1.9%,16.4µM*,-6.4%,-98.3%
COc1cc(/C=C2\SC(N)=NC2=O)ccc1OCC(=O)Nc1ccccc1C,8.9,-9.5%,-46.0%,?,2.1%,9.2µM*
O=C(Nc1ccc(Oc2cccnc2)nc1)c1ccc(C(F)(F)F)cc1,?,7.1%,-42.0%,?,0.2%,14.6µM*
COc1ccc2nc(N(Cc3cccnc3)C(=O)c3ccc(Cl)cc3)sc2c1,.,10.4%,-0.2%,-0.9%,-0.3%,-21.3%
COc1cccc(CN2CCC(n3cc(C(=O)N4CCCCC4)nn3)CC2)c1OC,.,.,.,3.2%,.,-10.5%
